Source: PubChem BioAssay
In the library only some 2.2% were active in any assay of this set; here they are far more common.
BaF3 parental: parental Ba/F3 cell viability inhibition, counter-screen for JAK2V617F inhibitor project, murine pro-B, CellTiter-Glo luminescence; 220,000 tested, 1.1% active; CellTiter-Glo ATP luminescence; inhibition, % at 5.6 µM;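 active = inhibition above a per-campaign cutoff, the mean inhibition of all tested compounds plus 3 SD, cut at about 27% in these data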
IEC-6 cytotox: cytotoxicity in IEC-6 intestinal epithelial cells, primary screen, cytotoxicity control for KLF5 inhibitor project, cell-based, luminescence. inhibition, % at 5 µM. AID 1825, 2009. IEC-6 cytotoxicity, luminescence viability. 290,000 tested, 0.78% active
KLF5 inhibitor: KLF5 expression inhibitors, primary screen, DLD-1 cells, luminescence; DLD-1 KLF5 promoter-luciferase reporter; inhibition, % at 5 µM; 290,000 tested, 0.23% active;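 active = inhibition above a per-plate limit of that plate's mean compound inhibition plus 3 SD, cut at about 60% in these data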;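 note: higher means less KLF5 promoter-driven luciferase light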
Ba/F3 V617F tox: reduced viability of JAK2V617F-dependent Ba/F3 cells, primary screen, JAK2V617F inhibitor project, cell-based, Ba/F3 EpoR-JAK2V617F, luminescence | 220,000 tested, 1.1% active | inhibition, % at 5.6 µM | AID 1446, 2008 | ATP luminescence;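 active = inhibition above the campaign mean plus 3 SD over all tested compounds, cut at about 24% in these data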;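 note: cytokine-independent growth of Ba/F3 cells driven by EpoR plus mutant JAK2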
aSyn 5UTR inh: MLPCN primary screen, SNCA 5' untranslated region; alpha-synuclein 5'UTR reporter, inhibitor activity; inhibition, % (tested at 7.5 µM); 300,000 tested, 0.82% active; AID 1813, 2009; in the data active = inhibition above about 60%;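 note: H4 neuroglioblastoma cells stably carrying SNCA 5'UTR luciferase fusion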
APP transl inh: inhibitors of APP translation via 5'UTR reporter, primary screen, APP 5'UTR luciferase, SH-SY5Y cells | SH-SY5Y APP 5'UTR-luciferase reporter, luminescence | inhibition, % at 2 µM | 190,000 tested, 0.82% active;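 active = inhibition above a set limit, derived from the sample mean plus 3 SD, cut at about 45% in these data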
IEC-6 tox confirm: cytotoxic compounds in IEC-6 epithelial cells, confirmation, cytotoxicity control, cell-based, luminescence | IEC-6 rat intestinal epithelial viability | inhibition, % at 5 µM | shares compounds with IEC-6 cytotox | 1,900 tested, 63% active
Large screens that a line does not name were inactive (follow-up assays come after a bar, where shown). Cut-off read from the data, not from the text of the source, unless noted: active = inhibition above about 22%; inactive = the rest.

COc1cc(NC(=O)c2nccnc2N)cc(C(=O)Nc2cccc(C(F)(F)F)c2)c1	none (no result: BaF3 parental, IEC-6 cytotox, KLF5 inhibitor, Ba/F3 V617F tox, APP transl inh)
Cc1onc(-c2c(Cl)cccc2Cl)c1CO/N=C(\C#N)c1c(Cl)cccc1Cl	none (no result: APP transl inh)
CCCOc1ccc(C(=O)NNC(=S)NC(=O)c2cccs2)cc1	IEC-6 cytotox 38.7 (no result: BaF3 parental, Ba/F3 V617F tox, APP transl inh) | IEC-6 tox confirm 50.1
Cc1ccc(C(=O)NC(C#N)=C(Cl)Cl)cc1	IEC-6 cytotox 70.2, APP transl inh 57.7 | IEC-6 tox confirm inactive
Cc1ccccc1CC(=O)NCc1cccnc1	none (no result: BaF3 parental, Ba/F3 V617F tox, APP transl inh)
COc1cc(C(=O)Nc2ccc3ccccc3c2)cc(OC)c1OC	IEC-6 cytotox 78.2, aSyn 5UTR inh 88.5 (no result: BaF3 parental, Ba/F3 V617F tox, APP transl inh) | IEC-6 tox confirm 59.4
O=C(N=C1SC2CS(=O)(=O)CC2N1c1cc(Cl)ccc1Cl)C1CCCO1 (stereo not drawn)	none (no result: BaF3 parental, Ba/F3 V617F tox, APP transl inh)
COc1cccc(NC(=O)Nc2ccc3c(c2)CCC3)c1	none (no result: BaF3 parental, Ba/F3 V617F tox, APP transl inh)
O=C(NCc1ccccc1Cl)C1CCN(c2cnccn2)CC1	none
COc1ccccc1C(CCNCc1ccccc1)c1ccc(OC(C)C)cc1 (stereo not drawn)	none (no result: BaF3 parental, Ba/F3 V617F tox, APP transl inh)
COc1cc([C@@H]2c3cc4c(cc3[C@@H](O)[C@@H](CO)[C@@H]2CO)OCO4)cc(OC)c1O[Si](C)(C)C(C)(C)C	none (no result: BaF3 parental, IEC-6 cytotox, KLF5 inhibitor, Ba/F3 V617F tox, APP transl inh)
CCOC(=O)c1sc(NC(=O)CSc2nccn2C)nc1C	none (no result: BaF3 parental, Ba/F3 V617F tox, APP transl inh)
O=C(CCCCCNC(=O)N1CCn2c1nc1ccccc12)N[C@H](C(=O)O)c1ccccc1	none (no result: BaF3 parental, Ba/F3 V617F tox, APP transl inh)
Cc1cccc(NC(=O)CSc2nc3ccccc3nc2N2CCCC2)c1	IEC-6 cytotox 31.8 (no result: BaF3 parental, Ba/F3 V617F tox, APP transl inh) | IEC-6 tox confirm inactive
Cc1ccccc1-c1cnn(-c2cccc([N+](=O)[O-])c2)c1N	none
N#C/C(=C\c1c[nH]c2ccc(Br)cc12)c1ccccn1	none (no result: BaF3 parental, Ba/F3 V617F tox, APP transl inh)
O=C(Nc1nc(-c2ccccn2)cs1)c1ccco1	IEC-6 cytotox 26 | IEC-6 tox confirm 28
Cc1cc(NC(=O)c2c(Br)c(C)nn2C)no1	none
CCCC(=O)Nc1nc2ccc(S(=O)(=O)N3CCCCC3)cc2s1	BaF3 parental 78.7, IEC-6 cytotox 53.6, Ba/F3 V617F tox 79.6, APP transl inh 78.9 | IEC-6 tox confirm 58.7
CCCN(CCC)CCNC(=O)c1cc2c(-c3ccc(Cl)cc3)nn(C)c2s1	IEC-6 cytotox 22 (no result: BaF3 parental, Ba/F3 V617F tox, APP transl inh) | IEC-6 tox confirm inactive
CC(NC(=O)/C(C#N)=C/c1ccc([N+](=O)[O-])o1)c1ccccc1 (stereo not drawn)	IEC-6 cytotox 47.6 (no result: BaF3 parental, Ba/F3 V617F tox, APP transl inh) | IEC-6 tox confirm inactive
CCCOc1ccc(C(=O)NNC(=S)NC(=O)c2ccccc2)cc1	IEC-6 cytotox 36.8, aSyn 5UTR inh 79.6 (no result: BaF3 parental, Ba/F3 V617F tox, APP transl inh) | IEC-6 tox confirm inactive
Cc1ccc(C2C(C#N)=C(N)Oc3cc(N)ccc32)cc1 (stereo not drawn)	none (no result: BaF3 parental, Ba/F3 V617F tox, APP transl inh)
O=C(NCCc1ccccc1)C(=O)NCC1CCCN1S(=O)(=O)c1cccs1 (stereo not drawn)	none (no result: BaF3 parental, IEC-6 cytotox, KLF5 inhibitor, Ba/F3 V617F tox, APP transl inh)
O=C(CC1(O)C(=O)N(C/C=C/c2ccccc2)c2ccccc21)c1ccccn1 (stereo not drawn)	BaF3 parental 93.3, IEC-6 cytotox 89.4, Ba/F3 V617F tox 92.1, APP transl inh 56.8 | IEC-6 tox confirm 32.5
COc1cc2c(cc1OC)C(c1cccs1)N(C(=O)c1cccnc1)CC2 (stereo not drawn)	BaF3 parental 46.2, IEC-6 cytotox 46.4, Ba/F3 V617F tox 45.9, APP transl inh 45.0 | IEC-6 tox confirm 34.2
CCOCCCNC(=O)N1CCOCC1	none
O=C1c2ccccc2C(=O)c2[nH]c(=O)[nH]c21	IEC-6 cytotox 100.7, aSyn 5UTR inh 93.0 (no result: BaF3 parental, Ba/F3 V617F tox, APP transl inh) | IEC-6 tox confirm 97.8
CCCN(CC(=O)Nc1ccc(F)c(F)c1F)CC(=O)Nc1c(Cl)cccc1Cl	IEC-6 cytotox 59.1 | IEC-6 tox confirm 37.7
O=C(Nc1ccc(N2CCCC2)c(Cl)c1)c1ccc([N+](=O)[O-])cc1	none
CNS(=O)(=O)c1cccc(C(=O)NCC(C)(C)N2CCCCC2)c1	none (no result: BaF3 parental, Ba/F3 V617F tox, APP transl inh)
CCOC(=O)Nc1cc(=O)c2ccccc2o1	BaF3 parental 59.7, IEC-6 cytotox 44.0, Ba/F3 V617F tox 69.3 | IEC-6 tox confirm 22.9
CC1=CC(=O)C(C(C)=Nc2ccccc2Cl)C(=O)O1 (stereo not drawn)	none (no result: APP transl inh)
COc1ccccc1NC(=O)c1nnn(CC(=O)Nc2ccccc2)c1N	none
